The source of these data is PMC12136788.

T1: UNK ZnF1-3 (human, UniProt Q9C0B0 31-174)
T1 sequence: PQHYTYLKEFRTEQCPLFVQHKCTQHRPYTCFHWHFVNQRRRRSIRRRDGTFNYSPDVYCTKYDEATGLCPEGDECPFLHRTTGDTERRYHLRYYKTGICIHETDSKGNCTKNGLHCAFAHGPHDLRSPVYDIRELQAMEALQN

B1: chr9:95013113:95013114:-_ENSG00000196305_ENST00000443024|hu_hu|hu_hu_hu_mus_False|68_98 (ssRNA)
RNA: GGGAGUUCUACAGUCCGACGAUCCUCAGUCAGAAAGGGUGUGUAGGGGGCCAUCAGUCUGCACAGAGAAAGCAGAACACUGAACAGUGUCUCCAGAGCCAUGACACAGUCUUCCACCCCACUCUCACCCUUUAACCUCCUCCUCAACAGAGGAUUGAGCAUCA
B2: 176631152_176631272_1200_CDS_ENSG00000165671_ENST00000439151|human|control|control (ssRNA)
RNA: GGGAGUUCUACAGUCCGACGAUCUUUCUGUUUCCCUCUUCUCCUAAGGACAGGUAGCUCUUCGAAUUGAUGUCUGCCUUCAAACAUGACGAUUGCUUUUCCAGCCACCCAGGCUCUCUCAGAAGGAUCUCCAAAAGCCUCCACCAACAGAGGAUUGAGCAUCA
B3: chr2:42509997:42509998:+_ENSG00000143924_ENST00000318522|hu_mus|hu_hu_hu_mus_True|38_108 (ssRNA)
RNA: GGGAGUUCUACAGUCCGACGAUCUCGCUGAGUUCUCUCCUCAUAAUUAAACAGGACUACCACUGAGGCGAUAAAAUAAACUAUCUCCCCUGUGGGAAGAAGGUAAACAUUCGCUCUACAGUCCUUUCCUCGAUAACCGUAUACCAACAGAGGAUUGAGCAUCA
B4: chr5:72798899:72798900:+_ENSG00000145741_ENST00000335895|hu_mus|motif|central (ssRNA)
RNA: GGGAGUUCUACAGUCCGACGAUCGGGUGCUUUUCCAUCCACAGAUUGUUUGGGCAGAGCUUCAGCCAGUCUCCUUAAACGGGUCAGGCUGUCUGCACCAAGCUGGUUGAGGAUGCUGGGAAGCAUUUCUGUCAGCUGCUUUGUCAACAGAGGAUUGAGCAUCA
B5: 160239608_160243617_1107_3pUTR_ENSG00000186432_ENST00000334256|human|control|control (ssRNA)
RNA: GGGAGUUCUACAGUCCGACGAUCAGGAACUAUUCCAGAGUCUAUUACCAUCUGUAUUUGUUCAUUGCCAGCAUCAGUAAGGUAAGAGAGGGCCCAGACUGUGUCUACCAGUAUAUUUACAUCUGUGUGAUGAAUUAAAACACACAACAGAGGAUUGAGCAUCA
B6: chrX:71099370:71099371:-_ENSMUSG00000031391_ENSMUST00000102871|mus_hu|FALSE|FALSE (ssRNA)
RNA: GGGAGUUCUACAGUCCGACGAUCUUUAUUUUUCCUGGGAUGGGUUCAUCAAAGCUAAUUGCUAUCAAUCCUAGAAACCACCUAGGGACUCAGACAUCUGCCUACACACUAGUGGCGUAAAGGGAAGGACAGGGGUACAAACUUCAACAGAGGAUUGAGCAUCA
B7: chr8:29927545:29927546:-_ENSG00000133872_ENST00000521265|hu_mus|FALSE|FALSE (ssRNA)
RNA: GGGAGUUCUACAGUCCGACGAUCAGAGGACUCGUAGCCUUCACAGCUCACCACAGUUUUGCCAAAUUUGUAUGCAAUAUCCAAGUCGGUCUUACAUUCCCACUGUACAUCGUAGCCAUCCCAGCCUUUGUUCUGGCACUGUAUCAACAGAGGAUUGAGCAUCA
B8: chr1:225611761:225611762:-_ENSG00000143815_ENST00000272163|hu_mus|hu_hu_hu_mus_True|38_48 (ssRNA)
RNA: GGGAGUUCUACAGUCCGACGAUCCCAGGCCAUCGGCCUCUGACCACUUCACCCUCAACAAACUUCCUACUUGGCAUUUUCUAAAAUUAACCUGCGCCAGGUUCCGGGGGAACUCCAGCCACUCCAGGACAGUCACCAGCAGCCCAACAGAGGAUUGAGCAUCA
B9: chr14:63839279:63839280:-_ENSG00000154001_ENST00000337537|hu_hu|motif|central (ssRNA)
RNA: GGGAGUUCUACAGUCCGACGAUCUUAAAAGGAAAAAAGGAAAACAAGGAAAAAAAACCACCCCAAACCCCAAAAAACUCGGAACACUUAAAAAUGCCAAUAACAUCCAUACAUCCCUUUCCCAUCCCACCCUCAUCCCCACAACAACAGAGGAUUGAGCAUCA
B10: chr1:225611761:225611762:-_ENSG00000143815_ENST00000272163|hu_mus|hu_hu_hu_mus_True|38_98 (ssRNA)
RNA: B8 RNA with G41U, A89G, C90U, C94G, G95C
B11: chr7:135832672:135832673:+_ENSMUSG00000042105_ENSMUST00000118605|mus_mus|FALSE|FALSE (ssRNA)
RNA: GGGAGUUCUACAGUCCGACGAUCCACGCCAAAAAUUCCAUCACGACACAAUUUUUACACACACACCAAAAAACAAAAAAAACAAAAAAAAAAAAAAAAAACCCAAAAAACAAAAAACCCUACAGUGUCACUUCCAUCCUGCCUCAACAGAGGAUUGAGCAUCA
B12: chr15:98568902:98568903:-_ENSMUSG00000051853_ENSMUST00000053183|mus_hu|FALSE|FALSE (ssRNA)
RNA: GGGAGUUCUACAGUCCGACGAUCGGCCAGGGAAAUGAAUACAUUUUUAAAUGAAAUAGAACCUCCAACACCCCCCCCACAACCACCACACACAAACACACCCACACCCAUAUACACACACACUCACACACACACACAGGCCUACAACAGAGGAUUGAGCAUCA
B13: chr3:151883435:151883436:+_ENSMUSG00000028034_ENSMUST00000166984|mus_mus|motif|central (ssRNA)
RNA: GGGAGUUCUACAGUCCGACGAUCCAUUUCUCCAUUUCUUCCUAUUACAAUGCCAACAGCAAAUCUUGGAAUUGGGACAUCGGUCCCUUCAUUGCCUCCUAUUCUUGAGCCAUACUCAUUCCGCACUUCUCUGAAACCACCUUGCAACAGAGGAUUGAGCAUCA
B14: chr1:66486067:66486068:+_ENSMUSG00000015222_ENSMUST00000077355|mus_hu|FALSE|FALSE (ssRNA)
RNA: GGGAGUUCUACAGUCCGACGAUCUUAUCCAGGUCCCAAAUGUUAAUAACUUAAUUGAAUCUUUCUUCCCAUUUAUACAAAAUAACACUUUAAAAAAACUUAUUUCUUACAUGCUCUUCCCUUCCUGCAAUCAGACUCCUUGGUCAACAGAGGAUUGAGCAUCA
B15: chr7:26237324:26237325:-_ENSG00000122566_ENST00000356674|hu_mus|FALSE|FALSE (ssRNA)
RNA: GGGAGUUCUACAGUCCGACGAUCCUCAUAGUAGUUUCUCAAACUUUCUUCUGUGGUUUCAAAGCUUAAGCCACCAAUAAAGAGCUUUCGGAACUGUUCCUUUUCUCUCUUUUUCCUCUCCAAAGGAACAGUUUCUAAAGUUUUCAACAGAGGAUUGAGCAUCA
B16: chr14:63839279:63839280:-_ENSG00000154001_ENST00000337537|hu_hu|FALSE|FALSE (ssRNA)
RNA: B9 RNA with G80U, G81A
B17: chr5:131913501:131913502:-_ENSMUSG00000029673_ENSMUST00000160071|mus_mus|FALSE|FALSE (ssRNA)
RNA: GGGAGUUCUACAGUCCGACGAUCGUUCCAGUGCACAGAAUCCUUGGGAUUUUUUUUUUCUUUUUAGUUGUUGUCUUAAAAAAAAAAAAAUUAAAACGAAAGAAAGAAAACAAAACACCGCACACAUCUGGUGUCCACAAAAUCCAACAGAGGAUUGAGCAUCA
B18: 141912308_141912428_1497_3pUTR_ENSMUSG00000028273_ENSMUST00000029941|mouse|control|control (ssRNA)
RNA: GGGAGUUCUACAGUCCGACGAUCUUGGCACCGGCCACAUUCAGGAGCAAAGAACUUCUCAUAGCAUAGCUCACAGUACAGUGCUCCCUUCUCCUCUACAAAGCCUAUGUAGGCCAUUGUGUUUUUGCAAUGAGCACAGUUAAACAACAGAGGAUUGAGCAUCA
B19: chr11:51934471:51934472:+_ENSMUSG00000020349_ENSMUST00000020608|perfect_dup|motif|central (ssRNA)
RNA: GGGAGUUCUACAGUCCGACGAUCGAUUGCAGCUUGGUUACCACAACGAUAACAAUAGUUUGGAGCACUGAAAAUCGUUACGGCAUUCCGGUCAUGGCACCAGUUAUAUCCCUCCAUCACUAGCUGGUGAGCUCUAGACACCAACAACAGAGGAUUGAGCAUCA
B20: chr12:16048344:16048345:+_ENSG00000023734_ENST00000419869|hu_hu|hu_hu_hu_mus_True|38_68 (ssRNA)
RNA: GGGAGUUCUACAGUCCGACGAUCAGAUCGUCCAUAAGUAAUAACCAAAAUCUCUCCUUCAGGAAUAUAUUCCAUACUGCUAACAGACAUAUUAAAAUUUAGAGAUUUCACUUCUGUCAUUGUGGCAUGAUCCCAGAGCCGAACCAACAGAGGAUUGAGCAUCA
B21: chr1:115282395:115282396:-_ENSG00000009307_ENST00000339438|hu_hu|FALSE|FALSE (ssRNA)
RNA: GGGAGUUCUACAGUCCGACGAUCAUUAUACUGUGAACAGUGGAAGAAAAGUCUAGCUUGACGUUCUGAACACUGAAUAAAUCCGUAAGAGGUUAACAGUUUUUCAAUAACCCCAGUUUCACGCAGUGCUGCUGAAGUACCAUUCAACAGAGGAUUGAGCAUCA
B22: 35805507_35818940_561_CDS_ENSG00000108100_ENST00000265375|human|control|control (ssRNA)
RNA: GGGAGUUCUACAGUCCGACGAUCUUCAUCAAAAAUAUCUAAGAGCAUCCUUCCAUCUGGGUCCCUGUUUUUGAUGUGAUAAUAUAUUGCAAGAGCGACACAUUUAAUUGUAUACUUGAGGUUUGGUUGACUGACUGUGCUAUCCAACAGAGGAUUGAGCAUCA

Numbering of substitutions follows the chain as printed. In all, about 24,000 sequences were measured (“enrichment r”: median about 0.99, highest 2% from about 3.7 on). The full list was thinned out, with the highest values kept by preference.

The assay has as its target T1, UNK ZnF1-3. Nature of the assay: nsRBNS (natural sequence RNA bind-n-seq); RBNS binding buffer (assumed for nsRBNS): 25 mM Tris pH 7.5, 150 mM KCl, 3 mM MgCl2, 0.01% Triton X-100, 500 ug/ml BSA, 20 U/ml SUPERase-In, 4 C; UNK is unkempt and MSI1 is Musashi-1; names of the RNAs are library labels; protein concentration not given here; high values mean tight binding.
On to B1, for which the binding signal amounted to 0.959 enrichment R.
As to B2, the binding signal turned out to be 0.923 enrichment R.
For B3 the value was 1.03 enrichment R.
For B4 the value was 0.508 enrichment R; for B5, 1.37 enrichment R.
With B6, the binding signal stood at 0.995 enrichment R.
With B7, the binding signal was found to be 0.8 enrichment R.
For B8 the value was 1.33 enrichment R; for B9, 3.96 enrichment R.
For B10 the value was 1.5 enrichment R.
The result for B11 reads 11.5 enrichment R.
Regarding B12, the binding signal came out at 3.59 enrichment R.
B13 had a binding signal of 0.909 enrichment R.
On to B14, for which the binding signal turned out to be 1.42 enrichment R.
The result for B15 reads 0.272 enrichment R; that for B16, 4.18 enrichment R.
B17 gave a binding signal of 1.15 enrichment R.
Regarding B18, the binding signal was 0.923 enrichment R.
For B19 the value was 1.16 enrichment R.
B20 gave a binding signal of 1.04 enrichment R.
In the case of B21, the binding signal was 0.906 enrichment R.
On to B22, for which the binding signal is 2 enrichment R.
